Data on 45 sequences can be found in the supplement of paper PMC11417369.

± gives the standard deviation of the averaged measurements. Over roughly 25,000 sequences, “ln(normalized median fluorescence intensity)” has its median near 10; the highest 2% begin near 12. This is one part of a sample in which the highest values are shown more often than they occur.

In the assay the test system is PfAP2-G AP2 domain (GST-tagged). In words: gcPBM binding intensity (ln(normalized median fluorescence intensity)); higher = stronger DNA binding. In short, it runs like this:
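Plasmodium falciparum DNA-binding domains carrying a GST tag were expressed in E. coli and applied for 1 h, at about 25 μg on average, to an Agilent 4 × 180k array. The array held primer-extended double-stranded 36-bp intergenic genomic probes together with negative controls, and binding took place in 1× PBS with 1% milk, 0.2 mg/ml BSA, 0.5% salmon testes DNA and 0.03% Triton X-100. An Alexa488 anti-GST antibody detected bound protein, and the array was scanned at 488 nm. Binding intensity is taken as the highest Masliner-normalised natural-log median intensity across replicate spots of either probe orientation.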
Regarding “CAGAAATATTAATGCTGTACGGAATACATATATTTT [XGTACX_site539]”, the “gcPBM binding intensity (ln)” value stood at 10.9 ± 0.6.

Take “AATTTTCATTTTAGAAGTACACACAAAAAATAAAAT [XGTACX_site4426]”: the “gcPBM binding intensity (ln)” value was determined as 11.7 ± 1.1. For “GTTAAAATAATATGGTGTACAAATATATAAGTTCAT [XGTACX_site3262]”, the “gcPBM binding intensity (ln)” value is 11.4 ± 0.79.

“TTTCATTTTAGAAGTACACACAAAAAATAAAATAAT [CACACA_site2141]”: the “gcPBM binding intensity (ln)” value is 11.6 ± 0.92. Under “ATAAAAATAAATAAATGTACATATATATATATATAT [XGTACX_site1277]” stands 11.1 ± 0.58. Turning to “AGGTCATACATAAAATGTACATATATATAAATATAT [XGTACX_site7147]”, the “gcPBM binding intensity (ln)” value was determined as 10.9 ± 0.54. Then “AATAATATATGGTGTACACAAAAGTATAAATAATTT [CACACA_site5338]”, with 11.9 ± 1. Turning to “TATTCATAATTTTAATGTACAAAATGGTTTGTAATA [XGTACX_site8493]”, the “gcPBM binding intensity (ln)” value amounted to 10.6 ± 0.33. “TAAATTTTTTTTTTTTGTACACAAAAATATAATATT [XGTACX_site8151]”: the “gcPBM binding intensity (ln)” value came to 11.4 ± 0.98. As for “TAAGTCATATAAATGTGTACATAAAAAAAAAAAATG [XGTACX_site1645]”, the “gcPBM binding intensity (ln)” value turned out to be 11.6 ± 1. Turning to “GTAATAATTTTTTGTAGTACACAAAAATTCATATTT [XGTACX_site2699]”, the “gcPBM binding intensity (ln)” value stood at 11.7 ± 1.1. Under “TACAAATTTATATAAAGTACAAAAAATAATAAAAAT [XGTACX_site7355]” stands 11.1 ± 0.57.

For the sequence “AATTTCATTTTTAGAAGTACATTTATATTAAAAATC [XGTACX_site2888]”, the “gcPBM binding intensity (ln)” value came to 11.2 ± 0.95. On to “ATAGAATACATATATGAACACACAGAGTTTTAAAAA [CACACA_site8879]”, for which the “gcPBM binding intensity (ln)” value was found to be 10.15 ± 0.042. Turning to “ATATTTAAAGAATAAGTGCAAAATGTAATTAATTTT [GTGCAC_site9901]”, the “gcPBM binding intensity (ln)” value stood at 10.065 ± 0.007. With “TAAAAAAACATATATTGTACGGAGATAATAATTTTT [XGTACX_site2946]”, the “gcPBM binding intensity (ln)” value is 10.6 ± 0.31. Consider “TTATATTTAGTATATGCACACTTTATGTTTGTTATT [CACACA_site5163]”, for which the “gcPBM binding intensity (ln)” value was 9.955 ± 0.035. Consider “TAAAAGGATGCATATACACACATATAGATTTATATA [CACACA_site7336]”, for which the “gcPBM binding intensity (ln)” value worked out at 9.915 ± 0.035.

In the case of “AATAATTTCCAAAAATGTACATATATTTACATATAT [XGTACX_site1790]”, the “gcPBM binding intensity (ln)” value stood at 10.9 ± 0.52. With “AATATATATTCATGTGTACACACAAAAAAAAATAAA [CACACA_site8690]”, the “gcPBM binding intensity (ln)” value amounted to 11.6 ± 0.84. Then “AAATATATATTCATGTGTACACACAAAAAAAAATAA [XGTACX_site4552]”, with 11.6 ± 0.84; and “TATATATCCATGTGTACACACAAAAAAAAATAAAGT [CACACA_site7107]”, with 11.7 ± 0.93; and “TGAAAAGAAAACACATGTACAAATATATAAATATAA [XGTACX_site6098]”, with 10.8 ± 0.35.

For “TATATATTCATGTGTACACACAAAAAAAAATAAAGT [CACACA_site2207]”, the “gcPBM binding intensity (ln)” value is 11.7 ± 0.9. As to “AAAATAATAATAAAAAGTACATGTGTATATAATAAA [XGTACX_site754]”, the “gcPBM binding intensity (ln)” value was 11.3 ± 0.82.

With “CTTTATATATTTTATTGTACTTAAAAAAAAAAAAAA [XGTACX_site2134]”, the “gcPBM binding intensity (ln)” value is 11.4 ± 1.1. Consider “ACATACATACATACATACATACATACATACATACAT [XGTACX_negctrl_site315]”, for which the “gcPBM binding intensity (ln)” value is 10.6 ± 0.57. On to “AAGAAATATATATATATATATATATATATATATGTA [TGCATGCA_negctrl_site442]”, for which the “gcPBM binding intensity (ln)” value was found to be 9.67 ± 0.16. For “AATAAAAAAAATAGCATACACACATATATACATATA [CACACA_site659]”, the “gcPBM binding intensity (ln)” value is 9.75 ± 0.028. For the sequence “TGGTCTTTTAAACAAAAATATAAATTTTTAAATATG [CACACA_negctrl_site392]”, the “gcPBM binding intensity (ln)” value is 9.94 ± 0.23.

As to “AATAAATTAATAAGGTGTACATAAATAATTTATATA [XGTACX_site8278]”, the “gcPBM binding intensity (ln)” value turned out to be 11.5 ± 0.94. Take “AATTAATAAGAAAGGTGTACAGAAAAAAAAAAATAT [XGTACX_site2106]”: the “gcPBM binding intensity (ln)” value was determined as 11.5 ± 0.8. As for “TGTTAATAAAGGTGTACACAAAATAAAAAAAATTAT [CACACA_site4288]”, the “gcPBM binding intensity (ln)” value stood at 11.7 ± 0.92. On to “TTTGAAATAAAAAGGTGTACACTCGATTAATAAATA [XGTACX_site6943]”, for which the “gcPBM binding intensity (ln)” value was found to be 11.8 ± 0.98. Turning to “AATTAATAAAAAAGGTGTACAGTAAATGCAATAATC [XGTACX_site7956]”, the “gcPBM binding intensity (ln)” value was found to be 11.7 ± 0.99. “AAAAAAAAAAAAAGGTGTACATGCAAAATAAATTCT [XGTACX_site4592]”: the “gcPBM binding intensity (ln)” value was determined as 11.6 ± 0.93.

For the sequence “TAAAATTTAAAAAGGTGTACACTATAAATTAAAATA [XGTACX_site2081]”, the “gcPBM binding intensity (ln)” value is 11.7 ± 0.95. Regarding “GGTGTTAAAAAATACACACACAAAAAAAAAAAAAAA [CACACA_site138]”, the “gcPBM binding intensity (ln)” value came out at 9.95 ± 0.51. Consider “AAAGGTGTATATAATACACACGTGTGATTAAAATTG [CACACA_site8104]”, for which the “gcPBM binding intensity (ln)” value was 10.13 ± 0.064. Regarding “AAAAAAAAAAGGTGTACATGCAAAATAAATTCTTAA [TGCATGCA_site556]”, the “gcPBM binding intensity (ln)” value turned out to be 11.6 ± 1.1. Then “ACACAAAAATAAAAATGTACAAATTAAAAAAAATGA [XGTACX_site2083]”, with 10.8 ± 0.42; and “TTAAAAAAAAAAAGGTGTACTATAATTTAATATCAC [XGTACX_site6316]”, with 11.6 ± 1.1. Under “TTGTATTATTAAATTATAAAACCTATAATTATGGAT [GTGCAC_negctrl_site340]” stands 9.68 ± 0.099. Then “AATTTTTTTTTATTGTGTACTTATTTTTTTATATTT [XGTACX_site917]”, with 11.7 ± 0.88; and “ACCTTAAATAATACATGTACAAAAAAATTTATAATA [XGTACX_site1043]”, with 11 ± 0.49.
